“And” between values parts separate entries of the source, which are not always exact repeats. Identical values can stand only once. Results filed as inconclusive are left out. The source made the active and inactive calls. Unless noted, the call rests on the fitted dose curve; in most records, active means well fitted curve in the direction sought with a large enough effect; inconclusive means small, poorly fitted or top-dose-only effect, or another doubt; inactive means no such curve, though single readings can be large; an effect the other way counts as inactive or inconclusive.
How the values were obtained:
[1] = qHTS for Inhibitors of Plasmodium falciparum (DD2) proliferation (AID 504314);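 further: parasite DNA measured by SYBR Green fluorescence after red cell lysis; plate controls were DMSO vehicle for no effect and artemisinin wells for full effect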
Outline: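 Erythrocytes infected with P. falciparum Dd2 (0.3% parasitemia, 2.5% hematocrit) exposed to compound 72 h at 37C, 5% CO2. Parasite DNA quantified by SYBR Green fluorescence after saponin/Triton lysis overnight; normalized to 0.29 uM artemisinin and DMSO.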

[2] = qHTS for Inhibitors of Plasmodium falciparum (GB4) proliferation (AID 504315);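 further: 0% = DMSO vehicle and -100% = 0.29 µM artemisinin control; nearly all actives have a fitted effect of over 50% in size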
Outline: (§1)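 Erythrocytes infected with P. falciparum line (0.3% parasitemia, 2.5% hematocrit final) incubated with compounds 72 h at 37 °C, 5% CO2; SYBR Green lysis buffer added, fluorescence read next day. Normalized to 0.29 uM artemisinin and DMSO.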

[3] = qHTS for Inhibitors of Plasmodium falciparum (7G8) proliferation (AID 504316); further: nearly all actives have a fitted effect of over 65% in size; further: potency means the concentration at half of the fitted maximal effect
Outline: as §1

[4] = qHTS for Inhibitors of Plasmodium falciparum (CP250) proliferation (AID 504320);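 further: plate controls were DMSO vehicle for no effect and 0.29 µM artemisinin control for full effect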
Outline: as §1

[5] = target: Atrial natriuretic peptide receptor 1 (Homo sapiens) (UniProt P16066); assay: Natriuretic polypeptide receptor (hNpr1) antagonism - Pilot CMLD screen (AID 1347052; calls by dose curve;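 further: HEK293 cells with hNpr1 stimulated by hNppA peptide at 0.1 nM; cGMP level read as GloSensor luciferase luminescence after agonist stimulation; series mostly up to about 9.2 µM; on the % scale 0 is the no-effect control and ±100 the full control effect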)
Atrial natriuretic peptide receptor 1 (Homo sapiens), sequence (P16066 whole entry, looked up): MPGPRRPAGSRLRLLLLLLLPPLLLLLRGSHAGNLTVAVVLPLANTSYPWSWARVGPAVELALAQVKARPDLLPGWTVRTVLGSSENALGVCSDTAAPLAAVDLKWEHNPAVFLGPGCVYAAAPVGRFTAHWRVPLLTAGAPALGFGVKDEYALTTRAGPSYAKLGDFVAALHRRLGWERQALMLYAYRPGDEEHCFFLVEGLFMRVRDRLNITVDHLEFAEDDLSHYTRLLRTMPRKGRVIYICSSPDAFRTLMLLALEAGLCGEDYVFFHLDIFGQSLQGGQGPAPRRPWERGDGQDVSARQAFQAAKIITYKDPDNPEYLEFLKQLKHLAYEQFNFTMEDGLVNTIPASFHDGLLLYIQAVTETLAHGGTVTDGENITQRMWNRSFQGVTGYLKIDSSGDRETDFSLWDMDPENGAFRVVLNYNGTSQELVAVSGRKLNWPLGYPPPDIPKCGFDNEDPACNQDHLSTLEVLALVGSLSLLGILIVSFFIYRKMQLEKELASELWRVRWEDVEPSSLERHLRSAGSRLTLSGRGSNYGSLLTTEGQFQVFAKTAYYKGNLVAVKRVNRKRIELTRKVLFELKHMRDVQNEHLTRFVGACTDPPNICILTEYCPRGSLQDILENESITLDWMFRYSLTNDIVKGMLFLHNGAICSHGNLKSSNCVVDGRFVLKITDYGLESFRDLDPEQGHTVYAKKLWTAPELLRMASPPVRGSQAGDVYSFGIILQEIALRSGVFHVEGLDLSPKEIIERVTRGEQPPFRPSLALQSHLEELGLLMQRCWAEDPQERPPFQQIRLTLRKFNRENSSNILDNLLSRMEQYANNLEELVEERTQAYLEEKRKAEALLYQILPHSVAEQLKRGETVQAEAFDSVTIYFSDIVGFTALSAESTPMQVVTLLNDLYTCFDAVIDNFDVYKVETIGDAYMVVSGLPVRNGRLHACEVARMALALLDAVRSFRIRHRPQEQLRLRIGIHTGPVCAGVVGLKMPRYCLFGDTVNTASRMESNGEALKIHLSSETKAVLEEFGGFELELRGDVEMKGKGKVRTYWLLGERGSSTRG

CCCCC1=CC2=C(c3ccco3)C(=O)C(C)(OC(=O)c3ccc(OC)cc3)C(=O)C2=CN1Cc1ccco1 (stereo not given)
inactive: Potency [1] | Potency [2] | Potency [3] | Potency [4] | Potency [5]

COc1ccc(CN2C=C3C(=O)C(C)(OC(=O)C4CCCC4)C(=O)C=C3C=C2c2ccsc2)cc1 (stereo not given)
inactive: activity, negative = inhibition [1] -5.43% [at 1.12 µM] | Potency [2] | Potency [3] | Potency [4] | Potency [5]

COC(=O)N1[C@H]2CC[C@@]3(C)CC(=O)C[C@]1(C)C3c1ccccc12
inactive: Potency [1] | Potency [2] | Potency [3] | Potency [4] | Potency [5]

COCCN1C(=O)CC[C@@]23C1=NC(C(=O)OC)=C(C(=O)OC)[C@@H]2N(Cc1ccccc1)c1ccccc13
inactive: Potency [1] | Potency [2] | Potency [3] | Potency [4] | Potency [5]

COc1ccc(-c2nc3c(c4c2C[C@H](c2ccccc2)OC4)CN(C(=O)c2ccco2)CC3)c(C)c1
active: Potency [3] 1.69 µM
inactive: activity, negative = inhibition [1] -2.96% [at 1.12 µM] | Potency [2] | Potency [4] | Potency [5]

Cc1cc(C)c(S(=O)(=O)OC[C@H]2C=CC[C@@H](CCC[C@H]3O[C@H](C(=O)OC(C)C)CC[C@@H]3C)O2)c(C)c1
inactive: Potency [1] | Potency [2] | Potency [3] | Potency [4] | Potency [5]

COC(=O)C1=C(C)N(Cc2ccccc2)C(=S)NC1c1ccccc1 (stereo not given)
inactive: Potency [1] | Potency [2] | Potency [3] | Potency [4] | Potency [5]

COC1=CC2C(=O)C(C(c3ccccc3)C2C)C1(O)c1cccc(OC)c1 (stereo not given)
inactive: Potency [1] | Potency [2] | Potency [3] | Potency [4] | Potency [5]

CC(C)=CCCC(C)=CCON=C1C[C@@H](O)[C@@H](O)[C@@H]2[C@H]3C(=O)N(Cc4ccc5c(c4)OCO5)C(=O)[C@@H]3CC[C@@H]12
inactive: Potency [1] | Potency [2] | Potency [3] | Potency [4] | Potency [5]

CCOC(=O)CN1C(=O)[C@@]2(CC(C)=C[C@@H](COCc3ccccc3)O2)c2ccccc21
inactive: Potency [1] | Potency [2] | Potency [3] | Potency [4] | Potency [5]

COC(=O)[C@H](COC(C)(C)C)NC(=O)O[C@@H]1C(=O)c2cc(OC)ccc2O[C@H]1c1ccc(OC)c(Br)c1
inactive: Potency [1] | Potency [2] | Potency [3] | Potency [4] | Potency [5]

C=CC1=C2C=C(C3CC3)N(CCCOC(C)C)C=C2C(=O)C(C)(OC(=O)c2ccco2)C1=O (stereo not given)
inactive: activity, negative = inhibition [1] 4.15% [at 1.12 µM] | Potency [2] | Potency [3] | Potency [4] | Potency [5]

C=CC1=C2C=C(C3CC3)N(CC3CC3)C=C2C(=O)C(C)(OC(=O)c2ccco2)C1=O (stereo not given)
inactive: Potency [1] | Potency [2] | Potency [3] | Potency [4] | Potency [5]

C[C@H]1Cc2c(-c3ccccc3)nc3c(c2CO1)CN(S(=O)(=O)c1ccc2c(c1)OCCN2C)CC3
inactive: activity, negative = inhibition [1] 0.591% [at 1.12 µM] | Potency [2] | Potency [3] | Potency [4] | Potency [5]

COC(=O)c1cc(C(=O)OC)n2c(C)cc3ccccc3c12
inactive: Potency [1] | Potency [2] | Potency [3] | Potency [4] | Potency [5]

COc1cccc([C@@H]2Oc3ccc(Br)cc3C(=O)[C@@H]2OC(=O)N[C@H]2CCCc3ccccc32)c1
inactive: Potency [1] | Potency [2] | Potency [3] | Potency [4] | Potency [5]

CC1(OC(=O)CCc2ccccc2)C(=O)C=C2C=C(c3ccc(C#N)cc3)N(C(CO)CO)C=C2C1=O (stereo not given)
inactive: activity, negative = inhibition [1] -1.45% [at 1.12 µM] | Potency [2] | Potency [3] | Potency [4] | Potency [5]

COC(=O)C1=C(C(=O)OC)[C@@H]2Nc3ccccc3[C@@]23C[C@@H](C(=O)OC)N(C(=O)Nc2ccccc2F)C3=N1
inactive: Potency [1] | Potency [2] | Potency [3] | Potency [4] | Potency [5]

CC1(OC(=O)c2ccco2)C(=O)C=C2C=C(c3ccsc3)OC=C2C1=O (stereo not given)
inactive: Potency [1] | Potency [2] | Potency [3] | Potency [4] | Potency [5]

CCOC(=O)CN1C(=O)[C@]2(O[C@H](C)CC3=CCCC32)c2c(Br)cccc21 (stereo not given in full)
inactive: Potency [1] | Potency [2] | Potency [3] | Potency [4] | Potency [5]

COC(=O)[C@@H]1CC[C@H](C)[C@@H](c2ccc(C)cc2)N1C(=O)c1ccc(C=NOC[C@@H](O)[C@H]2O[C@@H]3OC(C)(C)O[C@H]3[C@@H]2O)cc1
inactive: Potency [1] | Potency [2] | Potency [4] | Potency [5]
active: Potency [3] 1.2 µM

COC1=C[C@H](C(=O)NCc2ccccn2)[C@H](C)[C@@H](c2ccccc2)CC1=O
inactive: Potency [1] | Potency [2] | Potency [3] | Potency [4] | Potency [5]

CCOC(=O)CN1C(=O)N[C@@H](CCc2ccccc2)[C@H](C(=O)OC)[C@H]1C
inactive: Potency [1] | Potency [2] | Potency [3] | Potency [4] | Potency [5]

CCN(CC)CCCN1C=C2C(=O)C(C)(OC(=O)C3CCCC3)C(=O)C=C2C=C1c1ccsc1 (stereo not given)
inactive: activity, negative = inhibition [1] -4.1% [at 1.12 µM] | Potency [2] | Potency [3] | Potency [4] | Potency [5]

COc1ccc(-c2nc3c(c4c2C[C@H](c2ccccc2)OC4)CN(C(=O)c2cccnc2)CC3)c(C)c1
inactive: activity, negative = inhibition [1] 2.56% [at 1.12 µM] | Potency [2] | Potency [4] | Potency [5]
active: Potency [3] 1.51 µM and 1.69 µM

CC(C)CON=C1C[C@@H](O)[C@@H](O)[C@@H]2[C@H]3C(=O)N([C@@H](C)c4ccccc4)C(=O)[C@@H]3CC[C@H]12
inactive: Potency [1] | Potency [2] | Potency [3] | Potency [4] | Potency [5]
